Values without a mark were called inactive. The source made the active and inactive calls.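 The calls were made as follows: active = blocks over 70% of labeled estradiol binding at 10 µM, or over a set limit at 100 nM; inactive = the rest.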
molecular target: Estrogen receptor beta (Homo sapiens) (UniProt Q92731); assay: ERbeta ligand binders by competition, primary screen, cell-based, Cos7 ERbeta-GFP, flow cytometry (AID 1210); conditions: fluorescent estrogen binding, at 10 µM, active compounds read high;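 also: 0% = DMSO vehicle wells and 100% = complete loss of labeled estradiol signal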
Sequence (Q92731 whole entry, looked up): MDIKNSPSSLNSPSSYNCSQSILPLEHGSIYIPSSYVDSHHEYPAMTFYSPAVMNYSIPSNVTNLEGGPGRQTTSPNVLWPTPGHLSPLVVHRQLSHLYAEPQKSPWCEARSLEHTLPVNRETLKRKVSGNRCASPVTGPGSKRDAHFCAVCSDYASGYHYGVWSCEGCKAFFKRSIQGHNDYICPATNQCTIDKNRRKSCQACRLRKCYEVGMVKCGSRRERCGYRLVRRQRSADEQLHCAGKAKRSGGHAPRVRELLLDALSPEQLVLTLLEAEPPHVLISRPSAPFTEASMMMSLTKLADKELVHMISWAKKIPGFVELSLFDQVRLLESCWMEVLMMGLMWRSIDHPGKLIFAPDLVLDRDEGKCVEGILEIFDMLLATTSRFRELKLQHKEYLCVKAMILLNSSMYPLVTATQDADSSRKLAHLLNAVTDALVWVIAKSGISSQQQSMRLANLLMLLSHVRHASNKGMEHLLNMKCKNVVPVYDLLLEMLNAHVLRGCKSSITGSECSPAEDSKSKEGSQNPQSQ

For `CC(=O)c1ccc(NC(=S)N2CCC(O)CC2)cc1`, which inhibition is on record?
The inhibition was 41%.

`Cc1c2cc(O)c(=O)cc-2oc2cc(O)c(O)cc12` was tested. Which inhibition did it give?
Its inhibition is 67%.

With `O=C(Cc1cccs1)Nc1nncs1` as the compound, how does the inhibition read?
The inhibition was 26%.

For `CCSc1nc2c(cnn2-c2ccc(C)cc2)c(=O)[nH]1`, which inhibition is on record?
Its inhibition is 31%.

For `COc1ccc(C(=O)N/N=C(\C)c2ccc3c(c2)C2C=CCC2C(c2ccccc2)N3)cc1` (stereo not drawn), which inhibition is on record?
The inhibition was 67% (active).

How did the inhibition turn out when `Cc1noc(C)c1COc1ccc(C(=O)OCC(=O)N2c3ccccc3NC(=O)C2(C)C)cc1` was run?
Its inhibition is 42%.

How did the inhibition turn out when `CCNC(=O)c1ccc2c(c1)C1C3CCC(C3)C1C(c1ccccc1)N2` (stereo not drawn) was run?
Its inhibition is 29%.

For `O=Cc1cn(-c2ccccc2)nc1-c1cc2c(ccc3ccccc32)oc1=O`, which inhibition is on record?
The inhibition was 39% (active).

For `Cc1cc(=O)oc2c(CN3CCC(C)CC3)c(O)c(Cl)cc12`, which inhibition is on record?
Its inhibition is 20%.

Which inhibition does the source give for `COC(=O)c1ccc(CC(=O)c2c(C)cc(O)cc2O)o1` here?
The inhibition was 62%.

Which inhibition does the source give for `CC(C)C1Nc2c(O)cc(Cl)c([N+](=O)[O-])c2C2C=CCC21` (stereo not drawn) here?
The inhibition was 28%.

For `CCN(CC)c1ccc2c(c1)oc(=O)c1c(Cl)cc(=O)oc12`, which inhibition is on record?
The inhibition was 33%.

`COc1ccc(N=Cc2sc(O)c3ccccc23)cc1` was tested. Which inhibition did it give?
The inhibition was 47%.

With `O=c1[nH]cnc2c1sc1nc3c(c(-c4ccc(Cl)cc4)c12)CCC3` as the compound, how does the inhibition read?
Its inhibition is 51%.

How did the inhibition turn out when `Cc1snc2sc(C(=O)c3ccc(Br)cc3)c(N)c12` was run?
Its inhibition is 26%.

Which inhibition does the source give for `O=C(CSc1nnc(-c2ccc(OC(F)F)cc2)o1)NC(=O)NCc1ccco1` here?
The inhibition was 39%.

With `COc1ccc(NC(=O)c2ccco2)cc1N` as the compound, how does the inhibition read?
The inhibition was 69%.

How did the inhibition turn out when `O=C(O)C1Nc2c(O)cc(Cl)c([N+](=O)[O-])c2C2C=CCC12` (stereo not drawn) was run?
The inhibition was 31%.

For `CC(C)(C)NC(=O)c1ccc2c(c1)C1C3CCC(C3)C1C(c1ccccc1)N2` (stereo not drawn), which inhibition is on record?
The inhibition was 3%.

`CCCCNS(=O)(=O)c1ccc(NC(=O)C(Sc2ccccc2)c2ccccc2)cc1` (stereo not drawn) was tested. Which inhibition did it give?
Its inhibition is 41%.

How did the inhibition turn out when `COCCCn1c(Cc2csc(Nc3cccc(Cl)c3)n2)nnc1SCC(=O)OC1CCCCC1` was run?
The inhibition was 11%.

How did the inhibition turn out when `COc1ccc(C2Nc3ccccc3C(=O)N2c2ccccc2)cc1Cn1cc([N+](=O)[O-])cn1` (stereo not drawn) was run?
The inhibition was 26%.

`O=C(CSc1nc2c(cnn2-c2ccccc2)c(=O)[nH]1)c1ccc(Cl)cc1` was tested. Which inhibition did it give?
The inhibition was 39%.

Source: PubChem BioAssay AID1210 (NMMLSC, 2008)
